Values without a mark were called inactive.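 The calls were made as follows: active = AUC reduced over 20% with Padj below 0.05 in at least 2 of 3 replicates; inactive = otherwise.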
Assays:
Test in all cases: growth AUC relative to DMSO control (median of replicates) (fraction); higher = more growth (less inhibition), active = hit call of the paper
Conditions in all cases: 20 µM; 24 h
Akkermansia muciniphila = test system: Akkermansia muciniphila
Method in brief: (§1)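 Gut bacterial monocultures were grown anaerobically at 37 °C in mGAM from a starting OD600 of 0.05 with 20 µM compound (1% DMSO), in round-bottom 96-well plates under pierced gas-permeable seals, and OD600 was read hourly for 24 h. With the minimum OD set to 0, area under the growth curve was normalised to the plate median of solvent-only wells, or to row and column medians on the industrial chemical plate. Each value is the median of three biological replicates grown on separate days.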

Bacteroides caccae = test system: Bacteroides caccae
Method in brief: as §1

Bacteroides clarus = test system: Bacteroides clarus
Method in brief: as §1

Bacteroides dorei = test system: Bacteroides dorei
Method in brief: as §1

Bacteroides stercoris = test system: Bacteroides stercoris
Method in brief: as §1

[1] = test system: Bacteroides thetaiotaomicron
Method in brief: as §1

Bacteroides uniformis = test system: Bacteroides uniformis
Method in brief: as §1

[2] = test system: Bifidobacterium longum subsp. longum
Method in brief: as §1

Clostridium difficile = test system: Clostridium difficile
Method in brief: as §1

Collinsella aerofaciens = test system: Collinsella aerofaciens
Method in brief: as §1

Coprococcus comes = test system: Coprococcus comes
Method in brief: as §1

Escherichia coli ED1a = test system: Escherichia coli ED1a
Method in brief: as §1

Escherichia coli IAI1 = test system: Escherichia coli IAI1
Method in brief: as §1

Eubacterium rectale = test system: Eubacterium rectale
Method in brief: as §1

[3] = test system: Fusobacterium nucleatum subsp. animalis
Method in brief: as §1

Lactobacillus gasseri = test system: Lactobacillus gasseri
Method in brief: as §1

Lactobacillus paracasei = test system: Lactobacillus paracasei
Method in brief: as §1

Odoribacter splanchnicus = test system: Odoribacter splanchnicus
Method in brief: as §1

[4] = test system: Parabacteroides distasonis
Method in brief: as §1

Parabacteroides merdae = test system: Parabacteroides merdae
Method in brief: as §1

SMILES | growth AUC (Akkermansia muciniphila) | growth AUC (Bacteroides caccae) | growth AUC (Bacteroides clarus) | growth AUC (Bacteroides dorei) | growth AUC (Bacteroides stercoris) | growth AUC [1] | growth AUC (Bacteroides uniformis) | growth AUC [2] | growth AUC (Clostridium difficile) | growth AUC (Collinsella aerofaciens) | growth AUC (Coprococcus comes) | growth AUC (Escherichia coli ED1a) | growth AUC (Escherichia coli IAI1) | growth AUC (Eubacterium rectale) | growth AUC [3] | growth AUC (Lactobacillus gasseri) | growth AUC (Lactobacillus paracasei) | growth AUC (Odoribacter splanchnicus) | growth AUC [4] | growth AUC (Parabacteroides merdae)
CCOCCN(C(=O)CCl)C(=C(C)C)c1ccccc1 | 0.903 | 1.01 | 0.998 | 1 | 0.967 | 0.937 | 0.944 | 1.04 | 0.954 | 1.02 | 0.999 | 0.98 | 0.976 | 0.982 | 0.986 | 0.935 | 1.01 | 0.978 | 0.955 | 1
Clc1cc(Cl)c(Cl)c(Cl)c1 | 0.953 | 0.971 | 0.989 | 0.957 | 0.887 | 0.997 | 1.02 | 1 | 0.977 | 0.922 | 0.984 | 0.961 | 0.982 | 1.05 | 0.957 | 0.918 | 0.949 | 1.08 | 0.953 | 0.941
CCc1nn(C)c(C(=O)NCc2ccc(Oc3ccc(C)cc3)cc2)c1Cl | 0.877 | 0.935 | 0.932 | 0.974 | 0.633 | 0.967 | 0.984 | 0.81 | 1.04 | 0.952 | 0.959 | 0.986 | 0.997 | 0.96 | 0.952 | 1.1 | 0.942 | 0.896 | 0.947 | 0.975
COP(=O)(OC)Oc1ccc(S(C)=O)c(C)c1 (stereo not given) | 0.935 | 0.986 | 0.95 | 1 | 1.02 | 0.972 | 0.994 | 1 | 1.01 | 0.996 | 1.01 | 0.962 | 0.987 | 0.797 | 0.911 | 1.13 | 0.975 | 1.02 | 1.01 | 0.978
CCOC(=O)CCN(Cc1ccccc1)SN(C)C(=O)O/N=C(/C)SC | 0.948 | 0.993 | 0.979 | 1.04 | 1.09 | 0.991 | 1.09 | 1.03 | 1.01 | 1.02 | 0.985 | 0.995 | 0.988 | 1.08 | 0.837 | 0.909 | 1.02 | 1.08 | 1.02 | 0.99
CCCCCCCCn1sccc1=O | 1.04 | 0.924 | 0.442 (active) | 0.912 | 0.995 | 0.689 (active) | 0.731 | 0.571 (active) | 0.848 | 0.776 (active) | 0.958 | 0.944 | 0.938 | 0.868 | 0.83 | 0.757 (active) | 1.01 | 0.597 | 0.129 (active) | 0.00935 (active)
COP(=S)(OC)Oc1ccc(S(N)(=O)=O)cc1 | 1.02 | 1.03 | 0.995 | 1 | 0.984 | 0.984 | 1.02 | 0.969 | 0.992 | 0.984 | 1.01 | 0.976 | 0.999 | 0.901 | 0.998 | 1.06 | 1.05 | 1 | 0.992 | 1.01
CS(=O)(=O)NC(=O)c1cc(Oc2ccc(C(F)(F)F)cc2Cl)ccc1[N+](=O)[O-] | 1.03 | 1.01 | 0.955 | 0.972 | 0.875 | 0.993 | 0.992 | 1.04 | 0.94 | 0.951 | 0.926 | 0.971 | 0.962 | 1.09 | 0.906 | 0.958 | 1.01 | 1.09 | 0.984 | 0.978
Clc1cccc(C(Cl)(Cl)Cl)n1 | 1.16 | 1.01 | 1.01 | 0.948 | 1.03 | 1.02 | 0.961 | 1.06 | 1.01 | 0.974 | 1.02 | 0.974 | 0.976 | 1.05 | 1.01 | 0.889 | 1.01 | 0.964 | 1 | 0.967
COP(=S)(OC)Oc1cc(Cl)c(I)cc1Cl | 1.09 | 0.999 | 0.959 | 0.985 | 1.04 | 0.964 | 0.954 | 0.918 | 0.937 | 0.941 | 1.01 | 1.02 | 0.985 | 1.01 | 1.08 | 0.872 | 1 | 0.962 | 0.707 (active) | 0.964
C=CCN=C=S | 0.98 | 0.968 | 0.993 | 1.01 | 0.977 | 1.02 | 1.02 | 0.999 | 1.01 | 1.02 | 1 | 1.01 | 0.979 | 0.974 | 1.06 | 1.05 | 0.991 | 1 | 0.996 | 1.03
COc1ccccc1N | 1 | 1.02 | 1.04 | 1.01 | 1.16 | 1.02 | 1.02 | 1.05 | 1.01 | 1.02 | 0.993 | 1 | 1 | 1.08 | 1.04 | 1.02 | 1.02 | 1.16 | 1.28 | 1.02
ClC1=C(Cl)C(Cl)(C2(Cl)C(Cl)=C(Cl)C(Cl)=C2Cl)C(Cl)=C1Cl | 1.27 | 0.926 | 0.93 | 0.895 | 0.809 | 0.856 | 0.875 | 0.94 | 1 | 0.823 | 1.05 | 1.04 | 1.01 | 0.861 | 1.13 | 1.01 | 0.987 | 1 | 0.958 | 0.863
COC(=O)Nc1cccc(OC(=O)Nc2cccc(C)c2)c1 | 0.871 | 0.991 | 0.983 | 1.02 | 0.99 | 1.01 | 0.994 | 1.03 | 1.02 | 0.926 | 1.03 | 1 | 0.966 | 1 | 0.944 | 0.933 | 0.987 | 1.05 | 0.976 | 0.968
CC(C)[C@H](C(=O)O[C@H](C#N)c1cccc(Oc2ccccc2)c1)c1ccc(Cl)cc1 | 1.1 | 0.99 | 0.979 | 1.04 | 0.778 | 1.01 | 1.02 | 0.917 | 1 | 0.921 | 0.973 | 0.962 | 0.959 | 0.934 | 0.954 | 0.901 | 1.01 | 1.09 | 0.923 | 1.01
